Shown are actives, neighbours in structure and some others; about 20% of the full set was active somewhere.
HCMV antiviral: inhibitors of human cytomegalovirus | activity change, negative = inhibition, % at 57.5 µM | HFF cells, HCMV-luciferase reporter, 72 h; stronger effect = lower value | actives 4.5% (n = 410,000); in the data active means activity change below about -60%; inconclusive means no clear call, values can overlap the other calls; inactive means above about -39%; further: on the % scale 0 is the no-effect control and ±100 the full control effect
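Human foreskin fibroblasts infected with luciferase-reporter HCMV at MOI 1 PFU/cell, compounds at two doses. Luciferase measured 72 h post infection; normalized to buffer-only basal and Salinomycin (10uM) controls.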
Pf growth 96h: inhibits malaria parasite growth, 96 h; P. falciparum luciferase reporter growth, 96 h; actives 6.9% (n = 320,000); Potency, µM (series often up to 28.7 µM), inactives show at the top dose activity change, negative = inhibition, most hits filed as inhibitors; further: potency means the concentration at half of the fitted maximal effect; on the % scale 0 is the no-effect control and ±100 the full control effect
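Plates of compound plus infected erythrocytes (2% hematocrit, 0.05% parasitemia final) incubate 96 hours, 37 C, 5% CO2. Detection reagent added; reduced luminescence from the parasites' luciferase reporter flags inhibition.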
Cycloheximide cs: counter-screen hit for Shiga toxin inhibitors, cycloheximide. actives 12% (n = 300,000). max response, %. cell reporter, cycloheximide protein synthesis inhibition counterscreen. AID 2314; in the data active means max response mostly above about 13%, no sharp cut-off; inactive means mostly below about 14%; further: read at 38.3 µM for the half of the compounds with a filed dose; 0% is about no effect
Shiga toxin inh: Shiga toxin inhibition | Vero cells, Shiga toxin protein synthesis inhibition reporter | inhibition, % at 38.7 µM | actives 9.2% (n = 290,000) | AID 2315; in the data active means inhibition mostly above about 28%, no sharp cut-off; inactive means mostly below about 43%; further: 0% is about no effect
Pf growth 48h: P. falciparum growth inhibition at 48 hours (one generation). P. falciparum luciferase growth in erythrocytes, 48 h. Potency, µM (top dose mostly 28.7 µM), without a hit: at the top dose activity change, negative = inhibition, hits mostly inhibitors. actives 5.9% (n = 310,000). AID 504832; further: potency means the concentration at half of the fitted maximal effect; on the % scale 0 is the no-effect control and ±100 the full control effect
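Growth was read as firefly luciferase luminescence after a 48 h, 37 C, 5% CO2 exposure of compounds to reporter-bearing P. falciparum cultures (0.1% parasitemia, 2% hematocrit final) in Albumax-supplemented RPMI 1640.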
Numbers without * were called inactive. Unless noted, the call rests on the fitted dose curve; in most records, active means well fitted inhibition curve with a large enough effect; inconclusive means small, poorly fitted or top-dose-only effect, or another doubt; inactive means no such curve, though single readings can be large or run the other way.

Cc1c(Cl)cccc1NC(=O)CNC(=O)c1ccco1 was read as HCMV antiviral 22, Pf growth 96h -17%, Cycloheximide cs -1, Shiga toxin inh -3 and Pf growth 48h -16%.
For CCOC(=O)CC1CCCCN1C(=O)c1ccc2nc(CCOC)oc2c1 (stereo unspecified) the results were HCMV antiviral -2, Pf growth 96h 19%, Cycloheximide cs 24, Shiga toxin inh 10 and Pf growth 48h -1%.
Screening Cc1cc2ccccn2c1C(=O)Nc1ccccc1 returned HCMV antiviral 17, Pf growth 96h 206%, Cycloheximide cs 23*, Shiga toxin inh 68 and Pf growth 48h 71%.
Screening CCn1nc(C)c(/C=C2\CCCC3=C2OC(N)=C(C#N)C3c2c(C)nn(CC)c2C)c1C (stereo unspecified) returned Pf growth 96h 33%, Cycloheximide cs -1, Shiga toxin inh -19 and Pf growth 48h 10µM*.
Screening COc1ccccc1NC(=S)N(Cc1ccco1)Cc1cc2ccc(C)c(C)c2[nH]c1=O returned HCMV antiviral inconclusive, Pf growth 96h 150%, Cycloheximide cs -2, Shiga toxin inh -3 and Pf growth 48h 12µM*.
O=[N+]([O-])c1cc(/C=N/O)ccc1N1CCCC1 was read as HCMV antiviral inconclusive, Pf growth 96h 41%, Cycloheximide cs 13, Shiga toxin inh -3 and Pf growth 48h 3%.
Cc1cc2ccccn2c1C(=O)c1cc([N+](=O)[O-])cc([N+](=O)[O-])c1 was read as HCMV antiviral inconclusive, Pf growth 96h inconclusive, Cycloheximide cs 2, Shiga toxin inh -6 and Pf growth 48h inconclusive.
`NS(=O)(=O)c1ccc(CCNC(=O)CSc2nc3ccsc3c(=O)n2CC(=O)O)cc1` gave HCMV antiviral -29, Pf growth 96h 1.2µM*, Cycloheximide cs -5, Shiga toxin inh -4 and Pf growth 48h -11%.
Screening C/C(CS(=O)(=O)c1ccc(Cl)cc1)=N/NC(N)=S returned HCMV antiviral -23, Pf growth 96h 0%, Cycloheximide cs -2, Shiga toxin inh -10 and Pf growth 48h -4%.
`O=C(c1ccc2ccccc2n1)N1CCN(c2ccccc2O)CC1` gave HCMV antiviral 52, Pf growth 96h 13µM*, Cycloheximide cs 52*, Shiga toxin inh 88* and Pf growth 48h inconclusive.
Clc1ccc(Cc2noc(-c3cccs3)n2)cc1 was read as HCMV antiviral 64, Cycloheximide cs 53*, Shiga toxin inh 93* and Pf growth 48h 151%.
O=C(Nc1ccccc1Br)C(=O)N1CCCC1 was read as HCMV antiviral 4, Pf growth 96h 49%, Cycloheximide cs 40*, Shiga toxin inh active and Pf growth 48h 23%.
`CC[C@H](C)[C@H](NC(=O)CNC(=O)[C@H](CCCNC(=N)N)NC(=O)[C@H](CO)NC(=O)[C@H](C)NC(=O)[C@H](Cc1ccc(O)cc1)NC(=O)[C@H](Cc1c[nH]c2ccccc12)NC(=O)[C@H](C)NC(=O)[C@@H]1CCCN1C(=O)[C@H](CC(N)=O)NC(=O)[C@@H](NC(=O)[C@H](CC(=O)O)NC(=O)[C@@H]1CCCN1C(=O)[C@@H](N)[C@@H](C)O)[C@@H](C)CC)C(=O)N[C@@H](CCCNC(=N)N)C(=O)N1CCC[C@H]1C(=O)N[C@H](C(=O)NCC(=O)N[C@@H](CCCNC(=N)N)C(=O)N[C@@H](Cc1ccccc1)C(N)=O)C(C)C` gave Cycloheximide cs -6 and Shiga toxin inh -10.
Screening O=C(O)c1c(Cl)c(Cl)c(Cl)c(Cl)c1-c1c2cc(I)c(=O)c(I)c-2oc2c(I)c(O)c(I)cc12 returned HCMV antiviral inconclusive, Pf growth 96h -26%, Cycloheximide cs -7, Shiga toxin inh -9 and Pf growth 48h -7%.
`O=C(COc1ccccc1Cl)NC(=O)NC1CCCC1` gave HCMV antiviral -18, Pf growth 96h inconclusive, Cycloheximide cs 26* and Shiga toxin inh 26.
CCN(CC)C(=O)Cn1cnc2sc(C(=O)N3CCN(c4ccc(F)cc4)CC3)c(C)c2c1=O was read as HCMV antiviral -38, Pf growth 96h 10%, Cycloheximide cs 9, Shiga toxin inh -10 and Pf growth 48h inconclusive.
Screening COc1ccc(Cc2nnc(NC(=O)c3cccs3)s2)cc1 returned HCMV antiviral 65, Cycloheximide cs 0, Shiga toxin inh 21 and Pf growth 48h 35%.
Cc1ccc(Cl)cc1NC(=O)COC(=O)CCN1C(=O)C2CC=CCC2C1=O (stereo unspecified) was read as HCMV antiviral 70.
For Nc1cccc(Oc2ccc3c(c2)C(=O)N(CC2CCCO2)C3=O)c1 (stereo unspecified) the results were HCMV antiviral 27, Pf growth 96h 63%, Cycloheximide cs 35*, Shiga toxin inh 82* and Pf growth 48h 76%.
CCOc1ccc(NC(=O)c2cc3sc(Cl)cc3n2CC)cc1 was read as HCMV antiviral -33.
`O=C(Nc1ccc(Cl)c(S(=O)(=O)Nc2ccccc2Cl)c1)c1cccs1` gave HCMV antiviral -17, Pf growth 96h -7%, Cycloheximide cs -4, Shiga toxin inh -7 and Pf growth 48h -1%.
CC(=O)Nc1c(C(=O)c2ccccc2)oc2ccccc12 was read as HCMV antiviral -29, Pf growth 96h inconclusive, Cycloheximide cs -5, Shiga toxin inh -11 and Pf growth 48h -19%.
Cc1ccc(-c2noc(-c3cc(C(C)(C)C)nn3Cc3ccccc3)n2)cc1 was read as HCMV antiviral -9, Pf growth 96h 0%, Cycloheximide cs -2, Shiga toxin inh 21 and Pf growth 48h 0%.
CCOP(=O)(OCC)c1nc(-c2ccc(C)cc2)oc1NCc1ccccc1 was read as HCMV antiviral -61*, Pf growth 96h 19%, Cycloheximide cs -4, Shiga toxin inh 24 and Pf growth 48h inconclusive.
For Cc1ccc(NC(=O)O/N=C/c2ccc(Br)cc2)cc1 the results were HCMV antiviral inconclusive, Pf growth 96h 30%, Cycloheximide cs 11*, Shiga toxin inh 37 and Pf growth 48h 55%.
Screening CC(=O)NC[C@@H]1CN(c2ccc(N3CCOCC3)c(F)c2)C(=O)O1 returned Pf growth 96h 15µM* and Pf growth 48h -1%.
Screening Nn1c(SCc2ccccc2F)nnc1-c1ccncc1 returned HCMV antiviral 33, Pf growth 96h 35%, Cycloheximide cs 32*, Shiga toxin inh 80* and Pf growth 48h 23%.
Cc1ccc(CCNS(=O)(=O)c2cc3c(cc2C)NC(=O)CO3)cc1 was read as HCMV antiviral -1, Pf growth 96h 53%, Cycloheximide cs -2, Shiga toxin inh 7 and Pf growth 48h -7%.
CC(=O)CCc1c[nH]c2c(C(=O)O)cccc12 was read as HCMV antiviral 2, Pf growth 96h 12µM*, Cycloheximide cs -2, Shiga toxin inh 12 and Pf growth 48h 22%.
`COc1ccc(OCc2cccc(C(=O)Nn3cc([N+](=O)[O-])cn3)c2)cc1` gave HCMV antiviral 16, Pf growth 96h 68%, Cycloheximide cs 5, Shiga toxin inh 2 and Pf growth 48h 131%.
Screening CCc1c(C)nc(SCC(N)=O)c(C#N)c1C returned HCMV antiviral -64*, Pf growth 96h -30%, Cycloheximide cs 12 and Shiga toxin inh 10.
`O=C(c1cccs1)n1nc(-c2ccco2)nc1SCc1ccccc1` gave HCMV antiviral 96, Pf growth 96h inconclusive, Cycloheximide cs 26* and Shiga toxin inh 41*.
For O=C(NCc1ccco1)C(c1ccccc1)N(Cc1ccccc1)C(=O)Cn1nnc2ccccc21 (stereo unspecified) the results were HCMV antiviral -35, Pf growth 96h 9.3µM*, Cycloheximide cs 18*, Shiga toxin inh 40 and Pf growth 48h -22%.
For CN(Cc1ccccc1)S(=O)(=O)c1ccc(F)c(C(=O)Nc2cc(Cl)cc(Cl)c2)c1 the results were HCMV antiviral -15.

Compound activity as filed in PubChem BioAssay.
